Bioassay records from PubChem BioAssay.
Shown are actives, neighbours in structure and some others; about 6.9% of the full set was active somewhere.
NS3h inh CB: HCV NS3 helicase inhibitors, primary screen, biochemical, fluorescence polarization, ChemBridge library; Hepatitis C virus NS3 helicase; NS3h Cy5-dT15 DNA binding; inhibition, % at 100 µM; 1.6% of 16,000 active;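 active = inhibition above the average over every tested compound plus 3 SD, cut at about 40% in these data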
Cy5 interf NS3h: Cy5 fluorescence quenchers or enhancers, artefact control for HCV NS3 helicase inhibitor project, biochemical, ChemBridge library, Cy5 readout | Cy5-dT15 DNA with NS3h, fluorescence interference; actives lie on both sides; signal over control mean, under 1 quenches | fluorescence interference ratio at 100 µM | 6% of 16,000 active | AID 720488, 2013;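 active = compound fluorescence over control fluorescence at most 0.8, a quencher, or at least a set upper limit, an enhancer; inactive = ratio between 0.8 and the set upper limit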
NS3h confirm: HCV NS3 helicase inhibitors, retest, confirmation, biochemical, fluorescence polarization, ChemBridge library | NS3h binding to Cy5-dT15 DNA | shares compounds with NS3h inh CB | AID 720485, 2013 | 20% of 240 active | inhibition, % at 100 µM;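 active = percent inhibition of 50% or more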
SSB-DNA FP CB: E. coli SSB-DNA binding inhibitors, counter-screen for HCV NS3 helicase inhibitor project, biochemical, fluorescence polarization, selected ChemBridge compounds. shares compounds with NS3h inh CB. inhibition, % at 100 µM. E. coli SSB binding Cy5-dT15. 40% of 240 active. AID 720486, 2013;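 active = inhibition of at least 50%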;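 also: displacers lower Cy5 polarization so higher inhibition means more SSB displaced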
Target sequence (P0AGE0 whole entry, looked up): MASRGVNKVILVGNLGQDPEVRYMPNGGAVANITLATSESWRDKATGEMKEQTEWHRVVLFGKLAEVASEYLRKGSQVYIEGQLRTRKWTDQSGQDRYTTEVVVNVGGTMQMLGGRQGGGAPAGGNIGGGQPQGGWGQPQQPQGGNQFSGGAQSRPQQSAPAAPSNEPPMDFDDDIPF
Cy5 SSB fluor CB: Cy5 fluorescence interference with SSB-bound oligo, artefact control for HCV NS3 helicase inhibitor project, biochemical, E. coli SSB, selected ChemBridge compounds. shares compounds with NS3h inh CB. Cy5-dT15/E. coli SSB fluorescence interference; actives lie on both sides. fluorescence interference ratio at 100 µM. 8% of 240 active;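 active = fluorescence interference ratio at or above 1.2, signal boosting, or at or below 0.8, signal quenching; inactive = ratio between 0.8 and 1.2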
Cy5 interf conf: Cy5-DNA-NS3h complex fluorescence interference, confirmation, artefact control for HCV NS3 helicase inhibitor project, biochemical, ChemBridge library. shares compounds with NS3h inh CB. 44% of 240 active. fluorescence interference ratio at 100 µM, hits read low. Cy5-dT15 DNA/NS3h fluorescence interference counterscreen;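 active = fluorescence interference ratio at or below 0.8 quencher or at or above a set limitenhancer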
Hits are given with their value; . = inactive; / = no result shown.

SMILES | NS3h inh CB | Cy5 interf NS3h | NS3h confirm | SSB-DNA FP CB | Cy5 SSB fluor CB | Cy5 interf conf
COCCN1C(=O)/C(=C\c2ccc(-c3cccc([N+](=O)[O-])c3)o2)SC1=S | . | . | / | / | / | /
CCN1C(=O)/C(=C\c2cn(-c3ccccc3)nc2-c2ccc(Br)cc2)SC1=S | . | . | / | / | / | /
COC(=O)c1cccc(-c2ccc(C=C3C(=O)N(C)C(=O)N(C)C3=O)o2)c1 | . | . | / | / | / | /
COc1ccccc1CC(=O)Nc1cccc(C)c1C | . | . | / | / | / | /
COc1ccc(C2CC(C(F)(F)F)n3ncc(C(=O)O)c3N2)cc1OC (stereo not given) | . | . | / | / | / | /
Cc1ccc(N2C(=O)C3ON(c4ccc(Cl)cc4)C(c4cccs4)C3C2=O)cc1 (stereo not given) | . | . | / | / | / | /
O=C(Nc1c(C(=O)N2CCC(Cc3ccccc3)CC2)cnn1-c1ccccc1)c1cccc(F)c1 | . | . | / | / | / | /
COc1ccc2occ(C(=O)c3ccc(N)cc3)c2c1 | . | . | . | . | . | .
Cc1ccc(Cl)cc1NC(=O)CSc1nnc(SCC(=O)Nc2cc(Cl)ccc2C)s1 | . | . | / | / | / | /
C=C(C)C(=O)Oc1ccc(N2C(=O)C=CC2=O)cc1 | 81 | . | 55 | . | . | .
C=CCOc1ccc(/C=C2/C(=O)N(c3ccccc3)N=C2C)cc1OCC | . | . | / | / | / | /
CC(=O)COc1ccc2c(oc(=O)c3ccccc32)c1C | . | . | . | . | . | 0.71
Cc1ccc(N2C(=O)CC(NCCc3ccccc3)C2=O)cc1 (stereo not given) | . | . | / | / | / | /
CCOc1ccc(C2=C/C(=C/c3ccc(OC)cc3)C(=O)O2)cc1 | . | . | / | / | / | /
COc1cc(/C=C2/SC(=S)NC2=O)cc(Cl)c1OCc1ccc(Cl)cc1Cl | 48 | . | . | 55 | . | .
O=[N+]([O-])c1cccc(-c2nc(-c3ccc(Cl)cc3)no2)c1 | . | . | / | / | / | /
O=C(NC(O)C(Cl)(Cl)Cl)c1ccc([N+](=O)[O-])cc1 (stereo not given) | . | . | . | . | . | 0.78
Cc1cc(OCC(=O)Nc2cccc(-c3nc4ncccc4o3)c2C)cc(C)c1Cl | . | . | / | / | / | /
Cc1ccc(-c2nc3cc(NC(=O)C(C)C)ccc3o2)cc1 | . | . | / | / | / | /
O=C1NC(=O)N(c2ccc(Cl)cc2)C(=O)/C1=C/c1ccc(-c2ccc(Cl)c(C(=O)O)c2)o1 | 67 | . | 63 | 77 | . | .
Cc1cc(/C=C2\C(=O)NC(=O)N(c3ccc(Cl)cc3)C2=O)c(C)n1-c1cccnc1 | . | . | / | / | / | /
O=C(Nc1cccc(I)c1)c1cc2ccccc2oc1=O | . | . | / | / | / | /
O=C1ON=C(c2ccc(Cl)cc2)/C1=C/c1ccccc1Cl | . | . | / | / | / | /
CCN(C)c1ccc(C=C2C(=O)NC(=O)NC2=O)cc1 | 92 | 1.9 | 111 | 95 | 1.5 | 2.2
CCOC(=O)c1ccc(N=Cc2cccc(OC)c2O)cc1 | . | . | / | / | / | /
SMILES | NS3h inh CB | Cy5 interf NS3h | NS3h confirm | SSB-DNA FP CB | Cy5 SSB fluor CB | Cy5 interf conf
O=C1NN(c2ccc(Cl)cc2)C(=O)/C1=C\c1ccc(-c2cccc(C(=O)O)c2)o1 | 55 | . | . | 61 | . | 0.73
O=C(c1ccccc1)N1CCN(C(=O)c2cnn3c2NC(c2ccc(Br)cc2)CC3C(F)(F)F)CC1 (stereo not given) | . | . | / | / | / | /
COc1cc(OC)c(C=C2C(=O)NC(=S)NC2=O)cc1Br | 59 | . | . | . | . | .
C=CCN1C(=O)NC(=O)/C(=C\c2ccccc2OCc2ccc([N+](=O)[O-])cc2)C1=O | 58 | 0.49 | . | . | . | 0.66
CN(C)/C=C/C=C/C=C1\CCC/C(=C\C=C\N(C)C)C1=O | 55 | . | . | 110 | . | .
COc1ccc(S(=O)(=O)Nc2cc(C)ccc2OC)cc1Br | . | . | / | / | / | /
COCCCn1c(O)c(C2=c3ccccc3=NC2=O)sc1=S | . | . | / | / | / | /
O=C1/C(=C\c2ccc(-c3cccc(Cl)c3)o2)SC(=S)N1CCS(=O)(=O)O | 84 | . | . | 98 | . | .
O=C(Nc1cc(NC(=O)c2ccccc2)cc(C(=O)Nc2nccs2)c1)c1ccccc1 | . | . | / | / | / | /
CC(C)n1c(O)c(C2=c3cc(Br)ccc3=NC2=O)sc1=S | . | . | / | / | / | /
COC(=O)c1cnn2c(C(F)(F)F)cc(-c3ccccc3)nc12 | . | . | / | / | / | /
CC1=NN(c2ccccc2)C(=O)/C1=C\c1ccc(O)cc1 | . | . | / | / | / | /
COc1ccccc1N1C(=O)NC(=O)/C(=C\c2ccc(O)c(O)c2)C1=O | 44 | . | . | . | . | .
Cc1ccc(N2C(=O)/C(=C/c3ccccc3C)C(=O)NC2=S)cc1 | . | . | / | / | / | /
Cc1cc(C)cc(-n2c(C)cc(/C=C3\NC(=S)NC3=O)c2C)c1 | . | . | / | / | / | /
Cc1ccc(C(=O)CSc2nc3ccccc3c(=O)n2-c2ccccc2)cc1 | . | . | / | / | / | /
COc1ccc(NC(=S)NC(NC(=O)Cc2ccccc2)C(Cl)(Cl)Cl)cc1OC (stereo not given) | . | . | / | / | / | /
O=C(Oc1ccc(Cl)cc1)c1ccccc1 | 54 | . | 50 | 60 | . | 1.2
O=C(CCCN1C(=O)/C(=C\c2cccs2)SC1=S)Nc1ccccc1O | . | . | / | / | / | /
O=C(Nc1ccc(Cl)cc1)c1ccc2c(c1)OCCO2 | . | . | 62 | 76 | . | .
C=CCOc1ccccc1C=C1C(=O)NC(=S)NC1=O | 56 | . | . | 107 | . | .
CCOC(=O)C1=C(c2ccccc2)N(C)C(=O)NC1c1ccc2c(c1)OCO2 (stereo not given) | . | . | / | / | / | /
CCN(CC)c1ccc(/C=C2\C(=O)NC(=O)N(c3ccccc3OC)C2=O)cc1 | . | . | / | / | / | /
CCOc1ccc(N(CC(=O)Nc2ccccc2Br)S(C)(=O)=O)cc1 | . | . | / | / | / | /
O=c1/c(=C\c2ccc(-c3cccc(Br)c3)o2)sc2nc3ccccc3n12 | . | . | / | / | / | /
SMILES | NS3h inh CB | Cy5 interf NS3h | NS3h confirm | SSB-DNA FP CB | Cy5 SSB fluor CB | Cy5 interf conf
Cn1c2ccc(CC(N)=O)cc2c2cc(CC(N)=O)ccc21 | 44 | . | . | . | . | .
O=C(/C=C/c1ccccc1)NC(=S)Nc1cc([N+](=O)[O-])cc(Cl)c1O | . | . | / | / | / | /
CCC(=O)Nc1sc2c(c1C(=O)Nc1ccc(OC)cc1)CCCCC2 | . | . | / | / | / | /
COc1nsnc1NS(=O)(=O)c1ccc(NC(=S)NC(=O)c2sc3cc(F)ccc3c2Cl)cc1 | 94 | . | . | . | . | 0.76
CCOc1ccc(/C=C2/SC(=S)NC2=O)cc1Cl | . | . | / | / | / | /
O=C(Nc1ccccc1C(F)(F)F)c1cncc(Br)c1 | . | . | / | / | / | /
C=CCOc1ccc(C=C2C(=O)NC(=S)NC2=O)cc1OC | 82 | . | 51 | 92 | . | 0.77
COc1ccc(N2C(=O)C=CC2=O)cc1 | 84 | 0.77 | . | . | . | 0.77
O=C(Oc1ccc(-c2nc3ccccc3[nH]2)cc1)c1ccc(Cl)cc1 | . | . | / | / | / | /
CCOC(=O)c1c(NC(=O)/C=C/c2ccc(C)o2)sc(C)c1C | 61 | . | . | . | . | 0.74
